# Source: PubChem BioAssay (NCI)
# About 79,000 compounds went through this panel and 15% of them were active in at least one assay; those are over-represented in the sample as a whole. A number with no mark means an inactive call. Activity calls are given as the source filed them. Rule as the data show it: active = growth inhibition above about 70%; inactive = the rest.
# Experiments:
# [1] = NCI Yeast Anticancer Drug Screen. Data for the wt1 strain (AID 149);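 also: 0% = growth of vehicle-treated wt1 cultures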; conditions: S. cerevisiae wt1 strain (SPY 50644) growth inhibition, active compounds read high
# How it was run: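 Yeast wt1 strain exposed to compounds; growth inhibition measured relative to vehicle-treated controls.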
# [2] = NCI Yeast Anticancer Drug Screen. Data for the rad50EPP+ strain (AID 151);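 also: 0% = growth of vehicle-treated control cultures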; conditions: S. cerevisiae rad50 mutant strain, active compounds read high
# How it was run: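 Growth inhibition read against vehicle controls in rad50EPP+ yeast, a strain altered in DNA damage repair, after compound exposure.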
# [3] = NCI Yeast Anticancer Drug Screen. Data for the mgt1 strain (AID 153); conditions: S. cerevisiae mgt1 mutant growth inhibition, active compounds read high
# How it was run: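 mgt1 yeast grown with test compound; read-out is growth inhibition versus vehicle-treated cultures.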
# [4] = NCI Yeast Anticancer Drug Screen. Data for the rad50 strain (AID 155);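 also: 0% = growth of vehicle-only cultures of the same strain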; conditions: S. cerevisiae rad50 strain growth inhibition, active compounds read high
# How it was run: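 Yeast carrying a defined DNA repair defect were exposed to test compounds, and growth was compared with vehicle-treated controls to give percent inhibition.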
# [5] = NCI Yeast Anticancer Drug Screen. Data for the mec2-1 strain (AID 157); conditions: S. cerevisiae mec2-1 strain, active compounds read high
# How it was run: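 Yeast mec2-1 mutant treated with compound. Readout: growth inhibition vs vehicle controls.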
# [6] = NCI Yeast Anticancer Drug Screen. Data for the rad14 strain (AID 159);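 also: 0% = growth of vehicle-treated control cultures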; conditions: S. cerevisiae rad14 strain growth inhibition, active compounds read high
# How it was run: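 Yeast cells carrying a defined DNA-repair defect were exposed to compounds, and growth inhibition was calculated relative to vehicle-treated control cultures.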
# [7] = NCI Yeast Anticancer Drug Screen. Data for the sgs1 mgt1 strain (AID 161);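 also: 0% = growth of cultures given vehicle only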; conditions: S. cerevisiae sgs1 mgt1 strain, active compounds read high
# How it was run: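 Test agents were incubated with a DNA-repair-mutant yeast strain. Growth was then read and compared against vehicle-treated controls.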
# [8] = NCI Yeast Anticancer Drug Screen. Data for the CLN2oe strain (AID 163);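 also: 0% = growth of vehicle-only control cultures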; conditions: S. cerevisiae CLN2oe strain, active compounds read high
# How it was run: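 Read-out: yeast growth inhibition, expressed relative to vehicle-only controls. The strain bears an engineered cell-cycle alteration.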
# [9] = NCI Yeast Anticancer Drug Screen. Data for the cln2 rad14 strain (AID 165);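 also: 0% = growth equal to vehicle treated cultures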; conditions: S. cerevisiae cln2 rad14 strain, active compounds read high
# How it was run: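 cln2 rad14 yeast strain; compound exposure; growth inhibition read vs vehicle controls.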
# [10] = NCI Yeast Anticancer Drug Screen. Data for the bub3 strain (AID 167); conditions: S. cerevisiae bub3 mutant strain, active compounds read high
# How it was run: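 Compounds were applied to a genetically altered yeast strain carrying a cell-cycle control defect. Growth inhibition was scored against vehicle-treated controls.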
# [11] = NCI Yeast Anticancer Drug Screen. Data for the wt2 strain (AID 169);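 also: 0% = growth of vehicle-treated yeast cultures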; conditions: S. cerevisiae wt2 strain growth inhibition, active compounds read high
# How it was run: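 Read-out: growth inhibition versus vehicle-treated control cultures after compound exposure of the yeast strain.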
# [12] = NCI Yeast Anticancer Drug Screen. Data for the mlh1 strain (AID 171);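 also: 0% = growth of vehicle-treated control cultures of the same strain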; conditions: S. cerevisiae mlh1 strain growth inhibition, active compounds read high
# How it was run: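 Read-out: growth inhibition versus vehicle controls. Strain: engineered yeast with a defined DNA repair or cell cycle defect, compound-treated.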
# [13] = NCI Yeast Anticancer Drug Screen. Data for the sgs1 strain (AID 173);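 also: 0% = growth of vehicle-only control cultures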; conditions: S. cerevisiae sgs1 mutant, active compounds read high
# How it was run: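 Read-out: yeast growth inhibition relative to vehicle controls, following compound exposure of a strain with a defined DNA repair/cell cycle alteration.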
# [14] = NCI Yeast Anticancer Drug Screen. Data for the mlh1 rad18 strain (AID 175); conditions: S. cerevisiae mlh1 rad18 strain growth inhibition, active compounds read high
# How it was run: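 Yeast w/ defined DNA-repair lesions; compound exposure; growth vs vehicle controls → % inhibition.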
# [15] = NCI Yeast Anticancer Drug Screen. Data for the rad18 strain (AID 177); conditions: S. cerevisiae rad18 mutant growth inhibition, active compounds read high
# How it was run: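 Readout: growth inhibition vs vehicle controls. Cells: genetically altered yeast strain, DNA repair defect.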
# [16] = at 5.0 µM (retest, dose inferred, filed as 0.5)
# [17] = at 50.0 µM (retest, dose inferred, filed as 5.0)
smiles,measurement,setting,value
NCCCSc1ccccc1,growth inhibition,[1]; at 1.2 µM,-2%
same,growth inhibition,[1]; at 3.7 µM,-4%
same,growth inhibition,[1]; at 11.0 µM,-2%
same,growth inhibition,[1]; at 33.0 µM,-3%
same,growth inhibition,[1]; at 100.0 µM,-3%
same,growth inhibition,[2]; at 1.2 µM,-3%
same,growth inhibition,[2]; at 3.7 µM,-1%
same,growth inhibition,[2]; at 11.0 µM,-4%
same,growth inhibition,[2]; at 33.0 µM,-8%
same,growth inhibition,[2]; at 100.0 µM,-6%
same,growth inhibition,[3]; at 1.2 µM,-3%
same,growth inhibition,[3]; at 3.7 µM,-4%
same,growth inhibition,[3]; at 11.0 µM,-4%
same,growth inhibition,[3]; at 33.0 µM,13%
same,growth inhibition,[3]; at 100.0 µM,-1%
same,growth inhibition,[4]; at 1.2 µM,-3%
same,growth inhibition,[4]; at 3.7 µM,-2%
same,growth inhibition,[4]; [16],2%
same,growth inhibition,[4]; at 11.0 µM,-2%
same,growth inhibition,[4]; at 33.0 µM,-3%
same,growth inhibition,[4]; [17],-19%
same,growth inhibition,[4]; at 50.0 µM,-25.2%
same,growth inhibition,[4]; at 100.0 µM,-2%
same,growth inhibition,[5]; at 1.2 µM,-1%
same,growth inhibition,[5]; at 3.7 µM,0%
same,growth inhibition,[5]; [16],-8%
same,growth inhibition,[5]; at 11.0 µM,1%
same,growth inhibition,[5]; at 33.0 µM,0%
same,growth inhibition,[5]; [17],-30%
same,growth inhibition,[5]; at 50.0 µM,14.7%
same,growth inhibition,[5]; at 100.0 µM,0%
same,growth inhibition,[6]; at 1.2 µM,-2%
same,growth inhibition,[6]; at 3.7 µM,-1%
same,growth inhibition,[6]; at 11.0 µM,-1%
same,growth inhibition,[6]; at 33.0 µM,-1%
same,growth inhibition,[6]; at 100.0 µM,-1%
same,growth inhibition,[7]; [16],-11%
same,growth inhibition,[7]; [17],-6%
same,growth inhibition,[7]; at 50.0 µM,-1.9%
same,growth inhibition,[8]; at 1.2 µM,-4%
same,growth inhibition,[8]; at 3.7 µM,-3%
same,growth inhibition,[8]; at 11.0 µM,0%
same,growth inhibition,[8]; at 33.0 µM,-4%
same,growth inhibition,[8]; at 100.0 µM,-5%
same,growth inhibition,[9]; [16],-3%
same,growth inhibition,[9]; [17],37%
same,growth inhibition,[9]; at 50.0 µM,34.4%
same,growth inhibition,[10]; at 1.2 µM,-2%
same,growth inhibition,[10]; at 3.7 µM,-3%
same,growth inhibition,[10]; [16],8%
same,growth inhibition,[10]; at 11.0 µM,-1%
same,growth inhibition,[10]; at 33.0 µM,-1%
same,growth inhibition,[10]; [17],78% (active)
same,growth inhibition,[10]; at 50.0 µM,-0.3%
same,growth inhibition,[10]; at 100.0 µM,-4%
same,growth inhibition,[11]; at 1.2 µM,-2%
same,growth inhibition,[11]; at 3.7 µM,-2%
same,growth inhibition,[11]; at 11.0 µM,-2%
same,growth inhibition,[11]; at 33.0 µM,-2%
same,growth inhibition,[11]; at 100.0 µM,-1%
same,growth inhibition,[12]; at 1.2 µM,-2%
same,growth inhibition,[12]; at 3.7 µM,-4%
same,growth inhibition,[12]; at 11.0 µM,-2%
same,growth inhibition,[12]; at 33.0 µM,-4%
same,growth inhibition,[12]; at 100.0 µM,-2%
same,growth inhibition,[13]; at 1.2 µM,0%
same,growth inhibition,[13]; at 3.7 µM,1%
same,growth inhibition,[13]; at 11.0 µM,2%
same,growth inhibition,[13]; at 33.0 µM,0%
same,growth inhibition,[13]; at 100.0 µM,1%
same,growth inhibition,[14]; [16],-21%
same,growth inhibition,[14]; [17],-15%
same,growth inhibition,[14]; at 50.0 µM,-4.65%
same,growth inhibition,[15]; at 1.2 µM,-1%
same,growth inhibition,[15]; at 3.7 µM,-1%
same,growth inhibition,[15]; at 11.0 µM,-8%
same,growth inhibition,[15]; at 33.0 µM,1%
same,growth inhibition,[15]; at 100.0 µM,-1%
CC(=O)CC(c1ccccc1)c1c(O)c2ccccc2oc1=O (stereo unspecified),growth inhibition,[1]; at 1.2 µM,-10%
same,growth inhibition,[1]; at 3.7 µM,-10%
same,growth inhibition,[1]; at 11.0 µM,-12%
same,growth inhibition,[1]; at 33.0 µM,10%
same,growth inhibition,[1]; at 100.0 µM,64%
same,growth inhibition,[2]; at 1.2 µM,15%
same,growth inhibition,[2]; at 3.7 µM,4%
same,growth inhibition,[2]; at 11.0 µM,-3%
same,growth inhibition,[2]; at 33.0 µM,-4%
same,growth inhibition,[2]; at 100.0 µM,-16%
same,growth inhibition,[3]; at 1.2 µM,13%
same,growth inhibition,[3]; at 3.7 µM,4%
same,growth inhibition,[3]; at 11.0 µM,14%
same,growth inhibition,[3]; at 33.0 µM,44%
same,growth inhibition,[3]; at 100.0 µM,83% (active)
same,growth inhibition,[4]; at 1.2 µM,6%
same,growth inhibition,[4]; at 3.7 µM,5%
same,growth inhibition,[4]; [16],70% (active)
same,growth inhibition,[4]; at 11.0 µM,6%
same,growth inhibition,[4]; at 33.0 µM,20%
same,growth inhibition,[4]; [17],95% (active)
same,growth inhibition,[4]; at 50.0 µM,46.8%
same,growth inhibition,[4]; at 100.0 µM,76% (active)
same,growth inhibition,[5]; at 1.2 µM,-9%
same,growth inhibition,[5]; at 3.7 µM,-9%
same,growth inhibition,[5]; [16],61%
same,growth inhibition,[5]; at 11.0 µM,-4%
same,growth inhibition,[5]; at 33.0 µM,12%
same,growth inhibition,[5]; [17],97% (active)
same,growth inhibition,[5]; at 50.0 µM,31.5%
same,growth inhibition,[5]; at 100.0 µM,67%
same,growth inhibition,[7]; [16],-1%
same,growth inhibition,[7]; [17],89% (active)
same,growth inhibition,[7]; at 50.0 µM,55.4%
same,growth inhibition,[8]; at 1.2 µM,17%
same,growth inhibition,[8]; at 3.7 µM,22%
same,growth inhibition,[8]; at 11.0 µM,6%
same,growth inhibition,[8]; at 33.0 µM,39%
same,growth inhibition,[8]; at 100.0 µM,70% (active)
same,growth inhibition,[9]; [16],22%
same,growth inhibition,[9]; [17],90% (active)
same,growth inhibition,[9]; at 50.0 µM,54.6%
same,growth inhibition,[10]; at 1.2 µM,11%
same,growth inhibition,[10]; at 3.7 µM,13%
same,growth inhibition,[10]; [16],29%
same,growth inhibition,[10]; at 11.0 µM,14%
same,growth inhibition,[10]; at 33.0 µM,45%
same,growth inhibition,[10]; [17],86% (active)
same,growth inhibition,[10]; at 50.0 µM,62.1%
same,growth inhibition,[10]; at 100.0 µM,79% (active)
same,growth inhibition,[11]; at 1.2 µM,-20%
same,growth inhibition,[11]; at 3.7 µM,-9%
same,growth inhibition,[11]; at 11.0 µM,-13%
same,growth inhibition,[11]; at 33.0 µM,11%
same,growth inhibition,[11]; at 100.0 µM,77% (active)
same,growth inhibition,[12]; at 1.2 µM,-15%
same,growth inhibition,[12]; at 3.7 µM,-3%
same,growth inhibition,[12]; at 11.0 µM,3%
same,growth inhibition,[12]; at 33.0 µM,43%
same,growth inhibition,[12]; at 100.0 µM,85% (active)
same,growth inhibition,[13]; at 1.2 µM,11%
same,growth inhibition,[13]; at 3.7 µM,14%
same,growth inhibition,[13]; at 11.0 µM,7%
same,growth inhibition,[13]; at 33.0 µM,42%
same,growth inhibition,[13]; at 100.0 µM,84% (active)
same,growth inhibition,[14]; [16],32%
same,growth inhibition,[14]; [17],99% (active)
same,growth inhibition,[14]; at 50.0 µM,44.5%
same,growth inhibition,[15]; at 1.2 µM,-12%
same,growth inhibition,[15]; at 3.7 µM,1%
same,growth inhibition,[15]; at 11.0 µM,11%
same,growth inhibition,[15]; at 33.0 µM,27%
same,growth inhibition,[15]; at 100.0 µM,78% (active)
NC(N)=NC(N)=Nc1ccccc1 (tested in a mixture with another compound),growth inhibition,[1]; at 1.2 µM,-1%
same,growth inhibition,[1]; at 3.7 µM,-1%
same,growth inhibition,[1]; at 11.0 µM,0%
same,growth inhibition,[1]; at 33.0 µM,11%
same,growth inhibition,[1]; at 100.0 µM,32%
same,growth inhibition,[2]; at 1.2 µM,-1%
same,growth inhibition,[2]; at 3.7 µM,-2%
same,growth inhibition,[2]; at 11.0 µM,-16%
same,growth inhibition,[2]; at 33.0 µM,-9%
same,growth inhibition,[2]; at 100.0 µM,18%
same,growth inhibition,[3]; at 1.2 µM,-1%
same,growth inhibition,[3]; at 3.7 µM,-2%
same,growth inhibition,[3]; at 11.0 µM,0%
same,growth inhibition,[3]; at 33.0 µM,6%
same,growth inhibition,[3]; at 100.0 µM,41%
same,growth inhibition,[4]; at 1.2 µM,2%
same,growth inhibition,[4]; at 3.7 µM,-3%
same,growth inhibition,[4]; [16],-2%
same,growth inhibition,[4]; at 11.0 µM,1%
same,growth inhibition,[4]; at 33.0 µM,1%
same,growth inhibition,[4]; [17],7%
same,growth inhibition,[4]; at 50.0 µM,56.6%
same,growth inhibition,[4]; at 100.0 µM,55%
same,growth inhibition,[5]; at 1.2 µM,3%
same,growth inhibition,[5]; at 3.7 µM,3%
same,growth inhibition,[5]; [16],4%
same,growth inhibition,[5]; at 11.0 µM,4%
same,growth inhibition,[5]; at 33.0 µM,12%
same,growth inhibition,[5]; [17],16%
same,growth inhibition,[5]; at 50.0 µM,35.7%
